# Data as given in the supplement of paper PMC10681739.
# Molecular target: T1, ETS1 (UniProt P14921)
# T1 sequence: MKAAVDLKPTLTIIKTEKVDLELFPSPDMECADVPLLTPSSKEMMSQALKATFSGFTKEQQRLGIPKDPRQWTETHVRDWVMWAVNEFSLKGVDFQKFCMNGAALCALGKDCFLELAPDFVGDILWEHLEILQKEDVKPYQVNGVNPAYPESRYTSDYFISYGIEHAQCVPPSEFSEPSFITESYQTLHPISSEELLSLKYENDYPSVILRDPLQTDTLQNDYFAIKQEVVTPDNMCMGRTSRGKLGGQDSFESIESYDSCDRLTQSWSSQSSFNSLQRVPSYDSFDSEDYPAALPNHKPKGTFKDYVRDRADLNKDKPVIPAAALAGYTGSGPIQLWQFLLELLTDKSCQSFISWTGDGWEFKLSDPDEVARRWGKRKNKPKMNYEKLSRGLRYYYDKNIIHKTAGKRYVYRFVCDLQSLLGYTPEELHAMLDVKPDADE
# Assay: ETS1 binding intensity (PBM fluorescence) in presence of RUNX1, normalised to ETS1-only experiment (arbitrary fluorescence units); higher = stronger binding
# Conditions: ETS1 concentration 1 nM; RUNX1 concentration 25 nM
# Procedure: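 Cooperative genomic-context PBM: 36-bp genomic probes with neighbouring ETS1 and RUNX1 sites, double-stranded on Agilent 4x180k arrays. Full-length recombinant human ETS1 (1 nM) was incubated alone or with RUNX1 (25 nM) and detected with anti-ETS1 antibody plus Alexa488 secondary. Value is the median fluorescence intensity over 4 replicate spots; the ETS1+RUNX1 data were normalised to the ETS1-only data using probes without RUNX1 sites. The 36-bp variable region sits on the array probe with constant linker/primer flanks that are not printed.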
row,Sequence,ETS1 binding intensity
1,CGTTCTCTCATTTCCTGTGTGCACCCACATGAACCA,3230
2,GAAATCACATCCTTTTGCAAAACCACAGGTGTTTTG,1500
3,TGTGAACTGACAGGATGTGGTACAAGGCTTACAAAG,8820
4,GGACAAAACATCATAGGAAGTGGGTTTTGGGGTGAG,2950
5,AGGCCCCGCCCCTTCCGCCCACAGAGCCCGCCACTT,1000
6,CTGGTTTCCAACATCCTGTGGGCGGCCTGGTTTCAG,1270
7,ATTGTAAATTTCCTTTAAACGTCCCCACCGCGCTCC,480
8,TGACATGGCTTCCGCCTTGGGCTTTGTGGTCTCCCA,1150
9,ACAGATCCAAGGAAGCATATCCCGCAAGCAACTGTT,589
10,TGCAGCTTCCTGTCTGAGGCTTTGTGGTCCTTTCAT,889
11,CCCACTGATAAGACAGGATGTGGTAAAGAAGCCAGC,22800
12,ACAGTCGCACCGGAAGCTGCCCGCGGTGTTGACACA,11300
13,GCCACTATTTCCTGCCTTCTGCGGCTGAGAGTCCCA,997
14,AGTCCTGCCCACTTCCTGCCGCAAGAGAAATCCACT,3260
15,GCTGTCCATTTCCGAGATGTTAATGCGGGATCTTGC,628
16,ACACCCCAGGCAGGATGTGGTAGGGGTTGCCCCAGA,5030
17,AGACGGTAGGCCAGGAAACCGCAGGCCCCTGCCGGG,3730
18,AACCAAGAGGATTTCCTGCCCACACACTCAGCGTCT,751
19,AACATTACGGAAGTTTCTCTACCCATGCGGTGTCTC,683
20,GGTGGCCGCCGGAAGTGTGACCGCGGGAGGGGAGTG,25500

row,Sequence,ETS1 binding intensity
1,GTGCAGGGCCCGGAAGCTCAGTGTGGTTAAAGACAT,5260
2,GGAGGCGGAAGTGGAGGTTGTTGTGGCTCCGAGGGC,1950
3,TACTAGTTTGGGGCATCCTGTGGTATAGGGGAAGCA,4560
4,GGAGGAAGTGACACCCACCCACTGCCCCCGCAAGGT,987
5,TGGAACAATGCTGCTTCCTGTGGGTGTCCCCCGGCC,1400
6,CTGGTAGAAAAGGAAGCAGGTTGTGGTGAGCATTTA,1720
7,GTCACAGGAAAGAAGGAGCCTCGCCTTAACCGCACC,2930
8,GGTTGTGGAGTAGGATGTGGTGTCTAGCTTTCAGCA,568
9,GCCCGCCCCGGAAGTGCAAACTGTGTGGTCTGGCAG,7090
10,GAGGAGGAAAGCGGAAGCGCTGCCCGCAGTGGTAGG,8570
11,GGACCGGAAGTTAAGGCGTTCGCGGCGTGTGGTAAG,11800
12,GCCGCGAGTTCCGCCGGGTGGACCACAAATCCCGAG,451
13,AAGTGAAGAGCTTCCGCCGGGAGACCGCGGCTGCAG,686
14,GAGATACACAGCGACATCCGCCCGCAAGAGCATGGT,1090
15,GCTGCGCAGAGGAAACCAGGCTTGTTGGTTTTCATG,457
16,TGTGTAAGAGGAAACACCAAAACCACAAATATGAAA,3280
17,AGGGACTTCCGGTGACCAGAGCACTAGCGCCGCAAA,1990
18,CCCTACCTCTCCTTCCTGCCACAAGGGAAAGTCACT,481
19,CAGAGGACAGGATGCCAACCCCAAAACCGCAGCGAC,6200
20,AGACCCGGAAATGGTGGGTGTTTCTTGCAACCACGG,2290
